# In the supplement of paper PMC6555819:
# Assays:
# Assay in all cases: PBM binding z-score (relative to random genomic background probes); higher = stronger binding; sequences stand for … in GC…GCGATTGACAGCGTAGAATGAAGG
# [1] = tested on: RARb homodimer (NR concentration 270 nM)
# Outline: (§1)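 Probes were double-stranded and carried 34-nt variable regions with direct-repeat seeds, single-nucleotide variants, half-site ablations and random human genomic background sequences, printed on custom Agilent 4×180K protein-binding microarrays. Arrays were incubated 1 h with ligand-free nuclear receptor dimers in PBS pH 7.4, 2% milk, 0.02% Triton X-100, 1 mM DTT, 0.2 mg/mL BSA and 0.4 mg/ml salmon testes DNA. Antibodies against each partner (one per run) detected binding, and scanned fluorescence was regression-normalized. Binding z-scores use the random background probes as reference.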
# [2] = tested on: RARg:RXRa (NR concentration 270 nM, RXRa partner concentration 90 nM)
# Outline: as §1
# [3] = tested on: RARg homodimer (NR concentration 270 nM)
# Outline: as §1
# [4] = tested on: RXRa DBDmut IVT, anti-RXR (DBD mutation: RXRa K156A/R161A, NR concentration 90 nM)
# Outline: as §1
# [5] = tested on: RXRa homodimer (NR concentration 180 nM)
# Outline: as §1
# [6] = tested on: THRa:RXRa (NR concentration 90 nM, RXRa partner concentration 90 nM)
# Outline: as §1
# [7] = tested on: THRa homodimer (NR concentration 90 nM)
# Outline: as §1
# [8] = tested on: VDR homodimer (NR concentration 270 nM)
# Outline: as §1
Sequence,PBM binding z-score [1],PBM binding z-score [2],PBM binding z-score [3],PBM binding z-score [4],PBM binding z-score [5],PBM binding z-score [6],PBM binding z-score [7],PBM binding z-score [8]
CTCGAAAGGTCGGTTCAGGTGAGTATACGGATAA,2.52,2.64,2.62,1.52,2.23,5.09,1.1,2.34
ATATGTAGGTTATCGGGTCATTTAGTTTGCGCAT,3.08,3.19,2.33,1.69,3.5,3.3,2.86,2.85
AGAATGAGGTTAAGATAAGGGAAACAGAATACAT,1.07,2.11,1.69,0.785,2.6,2.71,1.05,0.183
GGAACGAGGGCAAAGTTGAGAGCATCTGTCGACG,1.51,2.51,1.87,2.46,2.33,1.53,-0.419,1.38
CCTCGGAGGACAGAAGGTCGGAGCTGTCCGCTTT,1.03,0.91,0.81,-0.0663,-0.268,0.396,-0.577,-0.651
CCTGCTAGGTGAATGGTCAGCTAAAGCAGCTCGC,0.445,0.0358,0.301,-0.37,-0.237,0.283,-0.317,-0.841
TTAACAAGGTGAGCTGAGGTCGTTGATCCAACTC,1.42,1.03,1.09,0.404,1.42,4.55,2.04,1.8
